Screens from PubChem BioAssay.
EP2 antag: EP2 receptor (human) inhibition | P43116 | inhibition, % at 25 µM | C6 glioma cells expressing human EP2, cAMP TR-FRET; cells stimulated with saturating PGE2 | 260,000 compounds, 0.52% hits;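 active means percent inhibition above 40 after rounding to a whole number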;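 further: rat C6 glioma host cells with rolipram phosphodiesterase inhibitor present; the protocol text gives 20 µM as final concentration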
Target sequence (P43116 whole entry, looked up): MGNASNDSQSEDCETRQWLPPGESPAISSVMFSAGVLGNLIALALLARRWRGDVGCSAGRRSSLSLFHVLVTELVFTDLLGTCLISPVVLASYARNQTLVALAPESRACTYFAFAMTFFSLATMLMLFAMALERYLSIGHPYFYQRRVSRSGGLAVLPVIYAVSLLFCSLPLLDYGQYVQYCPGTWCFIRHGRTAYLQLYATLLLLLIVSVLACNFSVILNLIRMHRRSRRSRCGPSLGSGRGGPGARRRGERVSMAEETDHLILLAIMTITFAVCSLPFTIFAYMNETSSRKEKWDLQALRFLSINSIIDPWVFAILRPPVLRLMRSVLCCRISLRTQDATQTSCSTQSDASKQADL
PERK inhibitor: human PERK inhibition, primary cell-based screen; inhibition, % at 5.6 µM; CHO PERK-DD fusion, SEAP luminescence translation reporter; 220,000 compounds, 0.17% hits;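 active means inhibition above the mean inhibition of all tested compounds plus 3 SD, set separately per screening campaign, cut at about 2.9% in these data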;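 further: PERK kinase domain activated by AP20187 dimerizer at 100 nM; 0% = DMSO with dimerizer and 100% = rapamycin at 8.4 µM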
eIF4E 4G PPI: blocks eIF4E binding to eIF4G; P63073+Q04637; TR-FRET eIF4E-eIF4GI(517-606) binding, 2 h; inhibition, % at 21.7 µM; 220,000 compounds, 0.37% hits; AID 782;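 active means inhibition above about 30%, limit read from the data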;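 further: 0% = full FRET control wells and 100% = background wells lacking eIF4GI fragment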
EP2 modulator: EP2 receptor (human) modulation | EP2-expressing cells, cAMP HTRF FRET, PGE2 co-stimulation | induction, % at 25 µM | P43116 | AID 940 | 260,000 compounds, 0.83% hits;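 active means compounds whose cAMP rise, as percent of the full-agonist control response, exceeds 60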;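 further: rat C6 glioma line stably carrying human EP2 under a CMV promoter; the protocol text gives 20 µM as final concentration; 100% = response of wells given 1 µM PGE2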
EP2 cAMP induct: human EP2 receptor cAMP induction, negative in counter-screens; 1,300 compounds, 47% hits; calls only at 20 µM (by protocol); shares compounds with EP2 modulator; C6 glioma EP2 cells, cAMP HTRF induction; plus low (about EC15) PGE2 agonist;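 active means cAMP induction above 50% in the main assay while under 30% in all four parallel counter assays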;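 further: rat C6 glioma cells stably expressing human EP2 receptor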
An asterisk follows results filed as active; i = inactive; . = not tested or not shown; + = active, no number. Sampled rows, rich in hits. Any-hit rate of the full collection: about 1.8%.

SMILES | EP2 antag | PERK inhibitor | eIF4E 4G PPI | EP2 modulator | EP2 cAMP induct
CCOC(=O)c1c(NC(=O)CNCC(O)CO)sc(C)c1C (centres undefined) | 22.2 | -1.5 | 1.9 | 6.5 | .
N#Cc1sc2nc(C3CC3)cc(-c3ccc(Cl)cc3)c2c1N | 11.2 | -1.2 | -2.8 | 75.7* | i
CCc1ccc(-n2c(SCC(=O)N(CC)CC)nnc2-c2ccccn2)cc1 | 6.7 | . | . | -8.2 | .
COc1ccc(N2CCN(CC(O)c3c[nH]c4cc(OC)ccc34)CC2)cc1 (centres undefined) | 10.8 | . | . | -57.0 | .
Cc1nc2ccccn2c1C(=O)CSc1ccccc1Cl | 21.1 | -0.5 | -2.0 | 30.9 | .
CC(=O)Nc1ccc(S(=O)(=O)N2CCCc3ccccc32)cc1 | 9.8 | 0.0 | 4.5 | -23.6 | .
COc1ccc(NC(=O)N(C2CCCCC2)C(C)c2cccnc2)c(OC)c1 (centres undefined) | 14.5 | 0.9 | 6.1 | -22.0 | .
CC1CCN(c2nnc(N3CCC(C)CC3)c3ccccc23)CC1 | 3.3 | 0.6 | -0.8 | 7.5 | .
CCOC(=O)C1=C(N)OC2=C(C(=O)CC(C)(C)C2)C1c1ccc(C)s1 (centres undefined) | 4.4 | 0.1 | -3.0 | 38.0 | .
CCCCOc1ccc(-c2c(C(=O)Nc3ccccc3)c(C)[nH]c(=S)c2C#N)cc1 | 19.2 | 0.2 | 0.2 | 72.8* | i
Cc1ccc(NC(=O)Cc2nnc(SCC(=O)Nc3nccs3)n2C)cc1 | 6.6 | . | . | -21.6 | .
CC(=O)Nc1ccc(C2=NN(c3ccccc3)C(c3cccs3)C2)cc1 (centres undefined) | 11.2 | 1.2 | -2.3 | 75.8* | i
CCCOc1ccccc1Cn1c(=O)oc2ccc(C)cc21 | 4.1 | -1.4 | -9.8 | 83.9* | +
COc1ccc(-c2nnc(N3CCC(C)CC3)c3ccccc23)cc1 | . | 1.2 | 1.6 | 66.4* | i
CCn1c2ccc(OC)cc2c2nc3ccccc3nc21 | 4.8 | -0.5 | 0.8 | 56.3 | i
Cc1cc(/C(O)=C2/C(=O)C(=O)N(CCCN3CCOCC3)C2c2ccncc2)ccc1OC(C)C (centres undefined) | 10.6 | . | . | 30.9 | .
CCC(=O)N(CCC(Cc1ccccc1)c1ccco1)Cc1ccco1 (centres undefined) | 8.8 | -0.3 | -1.1 | 77.5* | i
COc1cccc(NC(=S)N2CCC(NC(=O)c3ccccc3C)CC2)c1 | 12.2 | . | . | -26.1 | .
Cc1ccc(C)n1-n1c(C)nc2scc(-c3cccs3)c2c1=O | 2.3 | 0.0 | 8.0 | 55.5 | i
Cc1noc(C)c1CSc1nc2ccccc2c(=O)n1-c1ccccc1 | 14.8 | -1.5 | 4.0 | 52.6 | i
Cc1ccnc(N2CCCC(C(=O)NCc3ccc(Cl)cc3)C2)n1 (centres undefined) | 7.0 | . | . | -2.1 | .
CCOC(=O)CNC(=O)c1ccc2c(c1)OCCO2 | 13.6 | 0.6 | -5.9 | 69.1* | i
COc1cc(C)nc(N2CCC(C(=O)Nc3ccccc3OC)CC2)n1 | 9.6 | . | . | 3.4 | .
C/C(=N\N(Cc1ccccc1)c1ccccc1)c1cccnc1 | 9.4 | 0.1 | -2.4 | 69.8* | i
Cc1ccc(C(=O)Nc2ccc(S(=O)(=O)Nc3ncccn3)cc2)cc1C | 7.0 | . | . | -19.1 | .
SMILES | EP2 antag | PERK inhibitor | eIF4E 4G PPI | EP2 modulator | EP2 cAMP induct
Cc1cc(=O)cc(C)n1-c1ccc(Br)cc1 | 5.4 | -0.2 | 2.2 | 22.9 | .
Cc1noc(C)c1CSc1nc2ccccc2c(=O)n1-c1ccc(F)cc1F | . | -1.2 | 7.7 | 56.2 | +
COc1ccc(Cc2n[nH]c(=S)n2Cc2ccccc2)cc1Cl | 1.7 | 1.3 | 1.8 | 53.4 | i
Cc1nc2cc(-c3cccc(Cl)c3)nn2c(NCCO)c1C | 11.2 | . | . | -62.1 | .
CCN(CC)C(=O)CN(c1cc2c(cc1OC)oc1ccccc12)S(=O)(=O)c1ccc(C)cc1 | 5.5 | -2.4 | -26.0 | 91.4* | i
CCCn1c(SCC(=O)Nc2sc(C)c(C)c2C(=O)OCC)nc2c1c(=O)n(C)c(=O)n2C | 11.0 | 0.4 | -10.6 | 52.5 | i
COc1ccc2c(C)cc(SCC(=O)Nc3ncc(Cl)cc3Cl)nc2c1 | 13.6 | 0.7 | 14.0 | 67.8* | i
O=C(O)c1csc(N/N=C/c2ccc(Br)cc2)n1 | 9.0 | 0.1 | 1.1 | 72.8* | i
CCOC(=O)c1c(NC(=O)CC(C)C)sc(C(C)=O)c1C | 5.7 | 0.2 | -3.9 | 52.0 | i
O=S(=O)(c1cc(C(F)(F)F)ccc1Cl)N1CCOCC1 | 7.4 | . | . | 1.9 | .
O=C(c1cc(S(=O)(=O)N2CCCCC2)ccc1Cl)N1CCCCCC1 | 12.3 | . | . | -48.6 | .
Fc1ccccc1CN(CCCn1ccnc1)Cc1ccc2ncccc2c1 | 7.9 | . | . | -7.3 | .
COc1ccc(OC)c(S(=O)(=O)N2CCC(C(=O)NC(C)(C)C)CC2)c1 | 7.3 | . | . | -28.8 | .
Cc1ccccc1-n1c(C)cc(/C=N/Nc2ccc([N+](=O)[O-])cn2)c1C | 14.2 | -0.3 | -0.3 | -22.8 | .
CCOC(=O)c1c(NC(=O)COC(=O)Cn2c(C)nc3ccccc32)sc2c1CCCC2 | 8.5 | 0.5 | 11.1 | 55.0 | +
O=C(CSc1nnc(-c2ccc(Cl)cc2)n1Cc1ccco1)c1cccs1 | 13.6 | -0.6 | -28.5 | 70.1* | +
CCOC(=O)c1c(NC(=O)Cn2nnc3ccccc32)sc2c1CCC(C)C2 (centres undefined) | 10.9 | 0.1 | 0.8 | 50.2 | i
O=C(Nc1ccccc1N1CCCCC1)c1ccc(Cl)c([N+](=O)[O-])c1 | 7.9 | 0.4 | -1.1 | 58.9 | +
CC(NC(=O)c1ccncc1)C(c1cccs1)N1CCOCC1 (centres undefined) | 4.9 | 1.5 | 0.8 | 29.2 | .
[N-]=[N+]=Nc1ccc(C(=O)CSC[C@H](NC(=O)CC[C@H](N)C(=O)O)C(=O)NCC(=O)O)cc1 | 10.5 | . | . | 81.7* | +
COc1ccc(-c2cc(C(F)(F)F)nc(SCC(=O)NC3CCCC3)n2)cc1 | 21.3 | . | . | -96.8 | .
C=CCC(NCc1ccccc1)c1ccc(Cl)cc1 (centres undefined) | 0.9 | 0.9 | 26.3 | 71.8* | i
O=S(=O)(Nc1ccccn1)c1ccc(Cl)cc1 | 6.6 | 0.5 | 5.8 | 7.3 | .
CCN(CC)CCN1C(=O)c2cccc3cc(N)cc(c23)C1=O | 38.4 | 0.7 | 8.4 | 7.0 | i
Cc1nc2ccccn2c1C(=O)CSc1ccc(Cl)cc1Cl | 10.2 | 0.7 | 0.2 | 69.6* | i
C[N@@+]1(CCC(=O)c2ccccc2)CC[C@H]2CC[C@H](C2)C1 | 14.8 | . | . | -5.6 | .
CC1CCN(c2nc3c(c(=O)[nH]c(=O)n3C)n2CC(C)CSc2nnnn2-c2ccccc2)CC1 (centres undefined) | 9.9 | -0.1 | -0.7 | 68.0* | i
CCOC(=O)c1cnc(SC(C)C(=O)Nc2ccc(C)cc2C)nc1N (centres undefined) | 9.8 | . | . | -31.2 | .
COc1ccccc1C(=O)NCc1n[nH]c(=S)n1Cc1ccccc1 | 0.8 | -0.2 | -2.2 | 17.5 | .
CCN=C1S/C(=C\c2ccc(O)c(OCC)c2)C(=O)N1CC | 7.7 | -0.5 | 2.5 | 81.3* | i
